Reference: PubChem BioAssay AID652192 (Johns Hopkins Ion Channel Center, 2013)
Measured potencies and affinities stand elsewhere. Activity calls are given as the source filed them.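 How the source made its calls: active means peak inhibition of the KCNQ2 potassium channel over 30% at some tested dose, with a fitted dose response curve; inactive means no inhibition at any dose, or no curve fitted.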

What follows are molecules tested against Potassium voltage-gated channel subfamily KQT member 2 (Rattus norvegicus) (UniProt O88943) (assay: KCNQ2 channel inhibition, SAR follow-up, selectivity assay for TASK1 inhibitor project, cell-based, FluxOR thallium flux, concentration-response (AID 652192)). Details: KCNQ2 cell line, FluxOR thallium flux fluorescence; series mostly up to 30 µM.
Chain of Potassium voltage-gated channel subfamily KQT member 2 (Rattus norvegicus) (O88943 whole entry, looked up): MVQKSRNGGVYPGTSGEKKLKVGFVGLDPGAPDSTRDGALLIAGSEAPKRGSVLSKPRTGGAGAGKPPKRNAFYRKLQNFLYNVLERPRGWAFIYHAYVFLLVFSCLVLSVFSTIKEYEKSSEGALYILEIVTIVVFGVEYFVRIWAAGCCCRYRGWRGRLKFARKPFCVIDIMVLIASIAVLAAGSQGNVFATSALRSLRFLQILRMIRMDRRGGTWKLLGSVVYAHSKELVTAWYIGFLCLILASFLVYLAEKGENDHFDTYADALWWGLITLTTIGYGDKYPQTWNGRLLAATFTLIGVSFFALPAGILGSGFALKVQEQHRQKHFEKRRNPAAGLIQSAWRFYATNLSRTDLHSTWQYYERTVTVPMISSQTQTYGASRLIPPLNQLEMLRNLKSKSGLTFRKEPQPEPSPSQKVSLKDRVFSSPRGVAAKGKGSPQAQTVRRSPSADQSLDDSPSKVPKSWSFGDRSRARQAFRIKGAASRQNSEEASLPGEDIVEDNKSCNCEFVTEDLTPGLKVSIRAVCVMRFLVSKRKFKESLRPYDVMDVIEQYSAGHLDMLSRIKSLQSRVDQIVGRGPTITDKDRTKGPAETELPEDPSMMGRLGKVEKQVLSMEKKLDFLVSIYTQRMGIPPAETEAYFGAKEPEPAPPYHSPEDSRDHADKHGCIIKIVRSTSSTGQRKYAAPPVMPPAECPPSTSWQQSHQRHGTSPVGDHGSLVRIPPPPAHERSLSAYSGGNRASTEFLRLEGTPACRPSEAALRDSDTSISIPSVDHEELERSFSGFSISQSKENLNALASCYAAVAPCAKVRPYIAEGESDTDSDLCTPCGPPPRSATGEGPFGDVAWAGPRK

outcome, inactive:
O=C(Nc1cccc(NC(=O)c2ccccn2)c1)c1ccccc1
O=C(Nc1cccc(NC(=O)c2ccco2)c1)c1ccccc1
CCOc1ccccc1NC(=O)c1cccc(NC(=O)CC2CCCCC2)c1
O=C(Nc1cccc(NC(=O)c2ccccc2)c1)c1ccccc1
CCOc1ccccc1NC(=O)c1cccc(NC(=O)c2ccc(C(F)(F)F)cc2)c1
Cc1cccc(C(=O)Nc2cccc(NC(=O)c3cccc(C(F)(F)F)c3)c2)c1
O=C(Nc1cccc(NC(=O)C2CCCCC2)c1)c1ccccc1
Cc1cccc(C(=O)Nc2cccc(NC(=O)c3ccc(Cl)cc3)c2)c1
Cc1cccc(C(=O)Nc2cccc(NC(=O)c3ccc(C(F)(F)F)cc3)c2)c1
COc1c(F)cccc1C(=O)Nc1cccc(NC(=O)c2cccc(C)c2)c1
CCCC(=O)C1CCN(c2ncnc3c2CN(C(=O)c2ccc(-c4ccccc4)cc2)CC3)CC1
COc1ccccc1C(=O)Nc1cccc(NC(=O)c2cccc(C)c2)c1
CCOc1ccccc1NC(=O)c1cccc(NC(=O)C2CCCC2)c1
COc1ccc(F)cc1C(=O)Nc1cccc(NC(=O)c2cccc(C)c2)c1
O=C(Nc1cccc(NC(=O)c2cccs2)c1)c1ccccc1
CCOc1ccccc1NC(=O)c1cccc(NC(=O)c2cccc(C)c2)c1
CCOc1ccccc1NC(=O)c1cccc(NC(=O)c2ccccc2Cl)c1
COc1cccc(C(=O)Nc2cccc(NC(=O)c3cccc(C)c3)c2)c1
CCOc1ccccc1NC(=O)c1cccc(NC(=O)c2ccc(OC)cc2)c1
Cc1cccc(C(=O)Nc2cccc(NC(=O)c3cccc(F)c3)c2)c1
COc1ccccc1C(=O)Nc1cc(NC(=O)c2ccccc2C(C)C)ccc1F
CCOc1ccccc1NC(=O)c1cccc(C(=O)NC2CCCC2)c1
CCOc1ccccc1NC(=O)c1cccc(NC(=O)c2ccccc2C(F)(F)F)c1
CCOc1ccccc1C(=O)Nc1cccc(NC(=O)C2CCCC2)c1
CCOc1ccccc1NC(=O)c1cccc(NC(=O)C2CCCO2)c1 (stereo not drawn)
O=C(Nc1cccc(NC(=O)c2ccc(F)cc2)c1)c1ccccc1
Cc1cccc(C(=O)Nc2cccc(NC(=O)c3ccccc3C)c2)c1
O=C(Nc1ccccc1Cl)c1cccc(NC(=O)C2CCCC2)c1
COc1cccc(OC)c1C(=O)Nc1cccc(NC(=O)c2cccc(C)c2)c1
Cc1ccc(C(=O)Nc2cccc(NC(=O)c3ccccc3)c2)cc1
O=C(Nc1cccc(NC(=O)c2ccc(C(F)(F)F)cc2)c1)c1ccccc1
CCOc1ccccc1NC(=O)c1cccc(NC(=O)C2CC2)c1
Cc1cccc(S(=O)(=O)Nc2cccc(NC(=O)c3ccccc3)c2)c1
